Most compounds without a hit are left out; they make up all but 3.6% or so of the library.
Nrf2 ARE act – qHTS of Nrf2 Activators | AREc32 ARE-luciferase reporter (MCF7-derived line), luminescence, 24 h | Potency, µM (top dose mostly 46.1 µM), for inactives: at the top dose activation, hits mostly activators | actives 0.31% (n = 410,000) | AID 624171, 2012; further: % of control where 0% means no effect; nearly all actives have a fitted effect of over 65% in size
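Quantitative high-throughput format: AREc32 reporter cells, 1000 per well, received compound by pin transfer and were incubated 24 hr at 37 deg C, 5% CO2, before Steady-Glo luminescence detection.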
TGFb inhibitor – qHTS for Inhibitors of TGF-b. HepG2 CAGA-GFP TGF-b/SMAD3 reporter, GFP fluorescence, 18 h; TGF-beta stimulated, 500 pg/mL final. Potency, µM (highest dose often 46.1 µM), without a hit: top-dose activity, negative = inhibition, actives largely listed as inhibitors. actives 1.2% (n = 410,000); further: on the % scale 0 is the no-effect control and ±100 the full control effect; nearly all actives have a fitted effect of over 65% in size
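Using HEPG2 CAGA-GFP reporter cells at 1000 cells/well, we pinned test compounds, stimulated with recombinant TGF-beta (500 pg/mL final) and measured total well GFP after 18 h.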
Nrf2 block – Nrf2 qHTS screen for inhibitors. Potency, µM (top dose mostly 46 µM), without a hit: top-dose activity change, negative = inhibition, actives largely listed as inhibitors. A549 ARE-Fluc reporter, luciferase luminescence, 18-24 h. actives 2.1% (n = 360,000); further: on the % scale 0 is the no-effect control and ±100 the full control effect; nearly all actives have a fitted effect of over 60% in size
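Nrf2 activity is the BugLite luminescence, read 15 min after reagent at room temperature, following CellTiter-Fluor cytotoxicity readout (30 min, 37C). Compound titrations were applied for 18-24 h to 5000 A549 ARE_Fluc cells/well in 5% FBS OPTI-MEM.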
HepG2 viability – qHTS for Inhibitors of TGF-b: Cytotox Counterscreen | HepG2 CAGA-GFP viability, ATP luminescence, 18 h | Potency, µM (doses to about 46.1 µM), without a hit: at the highest dose activity change, negative = cytotoxicity, hits mostly cytotoxic | actives 0.76% (n = 410,000) | AID 588856, 2011
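HepG2 CAGA-GFP cells (1000/well, DMEM with 1% FBS) received compound, then TGF-beta at 500 pg/mL final, and were incubated 18 hours at 37 degrees C. Viability was read by CellTiter-Glo luminescence. Media-only wells were set as complete cell-killing and DMSO as no toxicity.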
A549 viability – Nrf2 qHTS screen for inhibitors: counterscreen for cytotoxicity. A549 ARE-Fluc cells, CellTiter-Fluor viability, 18-24 h. Potency, µM (series often up to 46 µM), inactives show top-dose activity change, negative = cytotoxicity, actives largely listed as inhibitors. actives 0.16% (n = 390,000); further: on the % scale 0 is the no-effect control and ±100 the full control effect
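Cytotoxicity counterscreen: CellTiter-Fluor fluorescence was measured in A549 ARE_Fluc cells after 18-24 h of compound exposure in a concentration series. The subsequent BugLite luminescent read reports ARE-luciferase activity.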
Active calls of the source: *; u = inconclusive; x = no result given; [ ] = another dose, or the depositor's remark. The call rests on the fitted dose curve; in most records, active means well fitted curve in the direction sought with a large enough effect; inconclusive means small, poorly fitted or top-dose-only effect, or another doubt; inactive means no such curve, though single readings can be large; an effect the other way counts as inactive or inconclusive. Potency means the concentration at half of the fitted maximal effect.

SMILES	Nrf2 ARE act	TGFb inhibitor	Nrf2 block	HepG2 viability	A549 viability
Cc1cc(C(=O)COc2ccccc2C(N)=O)c(C)n1CC1CCCO1 (stereo unspecified)	1%	-5%	4.6µM*	6%	-14%
Cc1cc(C)nc(SCCC(=O)Nc2ccccc2Cl)n1	0%	12%	12µM*	-10%	0%
CN(C)CCNC(=O)c1ccc(-n2c(-c3ccccc3)cc3c2CCCCC3)cc1	u	0%	u	-2%	-6%
Cc1ccc(S(=O)(=O)N2CCN(C(=O)COC(=O)c3cc(C)oc3C)CC2)cc1	0%	-1%	-12%	-2%	-8%
CC(=O)CCS(=O)(=O)c1ccc(Oc2ccc(S(=O)(=O)CCC(C)=O)cc2)cc1	u	u	-25%	5.6µM*	-6%
O=C(CN1CCN(c2ccccn2)CC1)Nc1ccc(OCc2ccccc2)cc1	2%	u	21µM*	-23%	-13%
Nc1ccc(O)cc1	x	4.5µM*	-18%	14µM*	-19%
CCN(CC)S(=O)(=O)c1cccc(NC(=O)C2SC(=Nc3ccc(C)cc3C)C(C(=O)NC(C)COC)=C2N)c1 (stereo unspecified)	2%	u	21µM*	-8%	u
COc1cc(NC(=O)CCS(=O)(=O)c2ccc3c(c2)CC(=O)N3C)cc(OC)c1OC	-1%	-7%	u	-15%	-2%
CCOC(=O)c1cnc(SCC(=O)Nc2ccc(NC(C)=O)c(OC)c2)nc1N	0%	-8%	u	-2%	0%
COc1ccccc1NNC(=O)c1cc(C(C)(C)C)nn1Cc1ccccc1	5%	0%	u	-15%	1%
Cc1c(C(=O)NCc2ccccc2)oc2c1-c1[nH]ncc1CC2	6%	-21%	2%	0%	0%
COc1ccccc1CNC(=S)NC1CCCCC1	3%	5%	15µM*	-7%	u
CN(C)c1cccc(Nc2ccc(-c3ccc(OC(F)(F)F)cc3)cn2)c1	5%	32%	x	-35%	x
O=C(CSc1ccc(-c2ccco2)nn1)c1ccccc1	18%	0%	16%	-28%	0%
Oc1cc(Nc2ccccc2)cc2cccnc12	-3%	32µM*	-7%	11µM*	-1%
O=C(N/N=C/c1ccc(O)cc1O)c1ccncc1	-1%	14%	12µM*	21%	-17%
CS(=O)(=O)c1ccc(C(=O)OCC(=O)Nc2cc(C(F)(F)F)ccc2Cl)cc1[N+](=O)[O-]	x	8.9µM*	-9%	-90%	-1%
Clc1ccc2[nH]c3c(N4CCC5(CC4)OCCO5)ncnc3c2c1	4%	5%	21µM*	-28%	-17%
O=C(CNC(=O)c1ccccc1F)Nc1ccc2c(c1)CCC2	3%	-27%	u	9%	1%
COc1cc(/C=N/OCC(=O)NC2CCCCC2)ccc1OCc1ccccc1	3%	-10%	-1%	-19%	-12%
Cc1ccc(S(=O)(=O)NCC(NCc2ccc(F)cc2)c2ccccc2)cc1 (stereo unspecified)	0%	-4%	u	-6%	-18%
O=C1C=C(N2CCOCC2)c2ccccc2C1=O	-4%	5µM*	21µM*	5µM*	u
O=C(CSc1nc(C(F)(F)F)cc(=O)[nH]1)Nc1nccs1	-1%	0%	3%	-34%	-2%
c1ccc(-c2nc(-c3ccccn3)no2)cc1	u	3%	u	10µM*	-15%
SMILES	Nrf2 ARE act	TGFb inhibitor	Nrf2 block	HepG2 viability	A549 viability
CC(=O)Nc1cccc(NC(=O)CSc2ccc(-c3ccccn3)nn2)c1	1%	-13%	u	-20%	-11%
CN(C)c1ccc(C=c2c3ccccc3n3c2cc(-c2ccc(Cl)cc2)[n+]3C)cc1	26%	u	u	-61%	u
CCOC(=O)CSc1nnc(CCc2nc3ccccc3[nH]2)n1C	-1%	26%	1%	-28%	4%
CCCCCCN1C=C/C(=C\C=C(C#N)C#N)c2ccccc21	-1%	6%	18µM*	-19%	6.5µM*
CCCc1cc(=O)[nH]c(SCC(=O)NCCCC(=O)OCC)n1	-1%	1%	-13%	0.45µM*	-9%
COc1ccc(-c2oc3c(OC)c(OC)c(OC)c(O)c3c(=O)c2OC)cc1OC	-1%	-10%	u	-51%	3%
Cc1ccc(-c2csc(N3CCN(CCCn4c(-c5ccncc5)nc5ccccc54)CC3)n2)cc1	0%	7.1µM*	u	-27%	-7%
O=C(CNc1ccc2ccccc2c1)N/N=C/c1ccc(C(=O)O)cc1	5%	-5%	27%	0%	11%
COc1cccc(C(O)c2nc3ccccc3n2C(C)C)c1 (stereo unspecified)	0%	-15%	u	0%	-1%
O=C(CSc1nnc(NC(=O)C2CCCCC2)s1)NCc1ccco1	4%	-11%	2%	0%	0%
O=C(/C=C/c1ccc(O)c(O)c1)c1ccccc1O	u	-26%	-5%	-29%	u
Nn1c(Cc2cccc3ccccc23)nnc1SCc1c(F)cccc1Cl	3%	u	3%	-26%	-5%
Cc1ccc(C)c(/C=N/Nc2ccccn2)c1	8.9µM*	-2%	u	-1%	1%

Screening results: PubChem BioAssay, National Center for Advancing Translational Sciences (NCATS)
